# Reference: PubChem BioAssay AID1159580 (chemical genetic matrix, 2015)
# Several values for one entry are separate records, joined by “and”; a condition that tells them apart may be missing. Equal entries are not always repeated. Out of some 5,500 compounds screened, about 2,000 (36%) were called active. Roughly 18% stayed inconclusive and do not appear here. No stated cut-off is given here; in the data, active means normalized growth mostly below about 0.91 (no sharp cut-off); inconclusive means no clear call, values can overlap the other calls; inactive means mostly above about 0.92. This is one part of the list. The source holds several records for some structures; these can differ, active in one and inactive in another.
# Test: chemical genetic growth profiling, strain panel (AID 1159580);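 further: tested at 20 µM; growth read once vehicle control cultures reached saturation at 30 °C; 1 = growth at the plate median or of vehicle wells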
# Conditions: growth OD
structure (smiles),measurement,setting,value
CC(C)COCC(CN(Cc1ccccc1)c1ccccc1)N1CCCC1 (stereo not given),normalized growth,"S. cerevisiae deletion strains, locus YJR075W, strain HOC1, stronger effect = lower value",0.798 (active) and 1.01 (inactive)
same,normalized growth,"S. cerevisiae deletion strains, locus YKL009W, strain mrt4, stronger effect = lower value",0.935 (inactive)
same,normalized growth,"S. cerevisiae deletion strains, locus YKL068W, stronger effect = lower value",0.989 (inactive)
same,normalized growth,"S. cerevisiae deletion strains, locus YKL085W, strain MDH1 (second series), stronger effect = lower value",0.979 (inactive)
same,normalized growth,"S. cerevisiae deletion strains, locus YKL085W, strain MDH1, stronger effect = lower value",0.979 (inactive)
same,normalized growth,"S. cerevisiae deletion strains, locus YKL160W, strain elf1, stronger effect = lower value",1.02 (inactive)
same,normalized growth,"S. cerevisiae deletion strains, locus YKL190W, strain CNB1, stronger effect = lower value",0.923 (inactive)
same,normalized growth,"S. cerevisiae deletion strains, locus YKR001C, strain vps1, stronger effect = lower value",0.793 (active)
same,normalized growth,"S. cerevisiae deletion strains, locus YKR026C, strain gcn3, stronger effect = lower value",1.03 (inactive)
same,normalized growth,"S. cerevisiae deletion strains, locus YKR091W, strain srl3, stronger effect = lower value",1.02 (inactive)
same,normalized growth,"S. cerevisiae deletion strains, locus YLL001W, strain dnm1, stronger effect = lower value",1.03 (inactive)
same,normalized growth,"S. cerevisiae deletion strains, locus YLL026W, stronger effect = lower value",1.02 (inactive)
same,normalized growth,"S. cerevisiae deletion strains, locus YLL041C, strain sdh2, stronger effect = lower value",1.05 (inactive)
same,normalized growth,"S. cerevisiae deletion strains, locus YLR027C, strain aat2, stronger effect = lower value",1.01 (inactive)
same,normalized growth,"S. cerevisiae deletion strains, locus YLR039C, strain RIC1, stronger effect = lower value",0.705 (inactive)
same,normalized growth,"S. cerevisiae deletion strains, locus YLR058C, strain SHM2, stronger effect = lower value",0.858 (active)
same,normalized growth,"S. cerevisiae deletion strains, locus YLR102C, strain apc9, stronger effect = lower value",0.989 (inactive)
same,normalized growth,"S. cerevisiae deletion strains, locus YLR113W, strain HOG1, stronger effect = lower value",1.01 (inactive)
same,normalized growth,"S. cerevisiae deletion strains, locus YLR221C, strain rsa3, stronger effect = lower value",0.996 (inactive)
same,normalized growth,"S. cerevisiae deletion strains, locus YLR258W, strain gsy2, stronger effect = lower value",1.03 (inactive)
same,normalized growth,"S. cerevisiae deletion strains, locus YLR262C, strain YPT6 (second series), stronger effect = lower value",1.01 (inactive)
same,normalized growth,"S. cerevisiae deletion strains, locus YLR262C, strain YPT6, stronger effect = lower value",0.59 (active)
same,normalized growth,"S. cerevisiae deletion strains, locus YLR268W, strain sec22, stronger effect = lower value",0.935 (inactive)
same,normalized growth,"S. cerevisiae deletion strains, locus YLR320W, strain mms22, stronger effect = lower value",0.948 (inactive)
same,normalized growth,"S. cerevisiae deletion strains, locus YLR330W, strain CHS5, stronger effect = lower value",0.95 (inactive)
same,normalized growth,"S. cerevisiae deletion strains, locus YLR342W, strain FKS1 (second series), stronger effect = lower value",0.707 (active)
same,normalized growth,"S. cerevisiae deletion strains, locus YLR342W, strain FKS1, stronger effect = lower value",1 (inactive)
same,normalized growth,"S. cerevisiae deletion strains, locus YLR357W, strain rsc2, stronger effect = lower value",1.01 (inactive)
same,normalized growth,"S. cerevisiae deletion strains, locus YLR370C, strain arc18, stronger effect = lower value",1.04 (inactive)
same,normalized growth,"S. cerevisiae deletion strains, locus YLR371W, strain rom2, stronger effect = lower value",0.961 (inactive)
same,normalized growth,"S. cerevisiae deletion strains, locus YLR384C, strain iki3, stronger effect = lower value",1.03 (inactive)
same,normalized growth,"S. cerevisiae deletion strains, locus YLR418C, strain cdc73, stronger effect = lower value",0.698 (active)
same,normalized growth,"S. cerevisiae deletion strains, locus YML016C, strain PPZ1, stronger effect = lower value",0.973 (inactive)
same,normalized growth,"S. cerevisiae deletion strains, locus YML032C, strain rad52, stronger effect = lower value",0.904 (active)
same,normalized growth,"S. cerevisiae deletion strains, locus YML120C, strain ndi1, stronger effect = lower value",1.05 (inactive)
same,normalized growth,"S. cerevisiae deletion strains, locus YML124C, strain tub3, stronger effect = lower value",0.989 (inactive)
same,normalized growth,"S. cerevisiae deletion strains, locus YMR058W, strain fet3, stronger effect = lower value",0.997 (inactive)
same,normalized growth,"S. cerevisiae deletion strains, locus YMR078C, strain ctf18, stronger effect = lower value",0.986 (inactive)
same,normalized growth,"S. cerevisiae deletion strains, locus YMR125W, strain sto1, stronger effect = lower value",1.03 (inactive)
same,normalized growth,"S. cerevisiae deletion strains, locus YMR129W, stronger effect = lower value",1.02 (inactive)
same,normalized growth,"S. cerevisiae deletion strains, locus YMR205C, strain PFK2, stronger effect = lower value",1.02 (inactive)
same,normalized growth,"S. cerevisiae deletion strains, locus YMR223W, strain ubp8, stronger effect = lower value",0.894 (active)
same,normalized growth,"S. cerevisiae deletion strains, locus YMR231W, strain pep5, stronger effect = lower value",1.04 (inactive)
same,normalized growth,"S. cerevisiae deletion strains, locus YMR307W, strain GAS1, stronger effect = lower value",0.726 (inactive)
same,normalized growth,"S. cerevisiae deletion strains, locus YNL067W, strain RPL9B, stronger effect = lower value",0.843 (active)
same,normalized growth,"S. cerevisiae deletion strains, locus YNL071W, strain lat1, stronger effect = lower value",1.03 (inactive)
same,normalized growth,"S. cerevisiae deletion strains, locus YNL128W, strain TEP1, stronger effect = lower value",0.981 (inactive)
same,normalized growth,"S. cerevisiae deletion strains, locus YNL153C, strain GIM3, stronger effect = lower value",0.823 (active)
same,normalized growth,"S. cerevisiae deletion strains, locus YNL175C, strain NOP13, stronger effect = lower value",1 (inactive)
same,normalized growth,"S. cerevisiae deletion strains, locus YNL183C, strain NPR1, stronger effect = lower value",0.935 (inactive)
same,normalized growth,"S. cerevisiae deletion strains, locus YNL197C, strain WHI3, stronger effect = lower value",1.02 (inactive)
same,normalized growth,"S. cerevisiae deletion strains, locus YNL209W, strain ssb2, stronger effect = lower value",1.03 (inactive)
same,normalized growth,"S. cerevisiae deletion strains, locus YNL224C, strain SQS1, stronger effect = lower value",1.01 (inactive)
same,normalized growth,"S. cerevisiae deletion strains, locus YNL233W, strain BNI4, stronger effect = lower value",0.781 (active)
same,normalized growth,"S. cerevisiae deletion strains, locus YNL248C, strain rpa49, stronger effect = lower value",1.02 (inactive)
same,normalized growth,"S. cerevisiae deletion strains, locus YNL250W, strain rad50, stronger effect = lower value",0.957 (inactive)
same,normalized growth,"S. cerevisiae deletion strains, locus YNL271C, strain bni1, stronger effect = lower value",0.992 (inactive)
same,normalized growth,"S. cerevisiae deletion strains, locus YNL298W, strain CLA4, stronger effect = lower value",0.994 (inactive)
same,normalized growth,"S. cerevisiae deletion strains, locus YNL307C, strain MCK1, stronger effect = lower value",0.965 (inactive)
same,normalized growth,"S. cerevisiae deletion strains, locus YNL322C, strain KRE1 (second series), stronger effect = lower value",1.06 (inactive)
same,normalized growth,"S. cerevisiae deletion strains, locus YNL322C, strain KRE1, stronger effect = lower value",1 (inactive)
same,normalized growth,"S. cerevisiae deletion strains, locus YNR049C, strain mso1, stronger effect = lower value",1.02 (inactive)
same,normalized growth,"S. cerevisiae deletion strains, locus YNR052C, strain pop2, stronger effect = lower value",0.887 (active)
same,normalized growth,"S. cerevisiae deletion strains, locus YOL006C, strain TOP1, stronger effect = lower value",0.242 (active)
same,normalized growth,"S. cerevisiae deletion strains, locus YOL012C, strain htz1",0.611 (inactive)
same,normalized growth,"S. cerevisiae deletion strains, locus YOL147C, strain pex11, stronger effect = lower value",0.989 (inactive)
same,normalized growth,"S. cerevisiae deletion strains, locus YOR001W, strain rrp6, stronger effect = lower value",1.01 (inactive)
same,normalized growth,"S. cerevisiae deletion strains, locus YOR061W, strain CKA2, stronger effect = lower value",0.93 (inactive)
same,normalized growth,"S. cerevisiae deletion strains, locus YOR069W, strain VPS5, stronger effect = lower value",0.983 (inactive)
same,normalized growth,"S. cerevisiae deletion strains, locus YOR070C, strain gyp1, stronger effect = lower value",1.02 (inactive)
same,normalized growth,"S. cerevisiae deletion strains, locus YOR080W, strain dia2, stronger effect = lower value",1.06 (inactive)
same,normalized growth,"S. cerevisiae deletion strains, locus YOR083W, strain WHI5 (second series), stronger effect = lower value",1.03 (inactive)
same,normalized growth,"S. cerevisiae deletion strains, locus YOR083W, strain WHI5, stronger effect = lower value",0.967 (inactive)
same,normalized growth,"S. cerevisiae deletion strains, locus YOR106W, strain vam3, stronger effect = lower value",1.03 (inactive)
same,normalized growth,"S. cerevisiae deletion strains, locus YOR136W, strain idh2, stronger effect = lower value",0.954 (inactive)
same,normalized growth,"S. cerevisiae deletion strains, locus YOR144C, strain elg1, stronger effect = lower value",0.99 (inactive)
same,normalized growth,"S. cerevisiae deletion strains, locus YOR184W, strain ser1, stronger effect = lower value",0.888 (inactive)
same,normalized growth,"S. cerevisiae deletion strains, locus YOR231W, strain MKK1, stronger effect = lower value",0.982 (inactive)
same,normalized growth,"S. cerevisiae deletion strains, locus YOR265W, strain rbl2, stronger effect = lower value",1.02 (inactive)
same,normalized growth,"S. cerevisiae deletion strains, locus YOR270C, strain vph1, stronger effect = lower value",0.972 (inactive)
same,normalized growth,"S. cerevisiae deletion strains, locus YOR290C, strain snf2, stronger effect = lower value",1.02 (inactive)
same,normalized growth,"S. cerevisiae deletion strains, locus YOR316C, strain cot1, stronger effect = lower value",0.979 (inactive)
same,normalized growth,"S. cerevisiae deletion strains, locus YPL051W, strain arl3, stronger effect = lower value",0.99 (inactive)
same,normalized growth,"S. cerevisiae deletion strains, locus YPL055C, strain LGE1, stronger effect = lower value",0.653 (active)
same,normalized growth,"S. cerevisiae deletion strains, locus YPL078C, strain atp4, stronger effect = lower value",1.04 (inactive)
same,normalized growth,"S. cerevisiae deletion strains, locus YPL106C, strain sse1, stronger effect = lower value",1.06 (inactive)
same,normalized growth,"S. cerevisiae deletion strains, locus YPL240C, strain hsp82, stronger effect = lower value",1.02 (inactive)
same,normalized growth,"S. cerevisiae deletion strains, locus YPL241C, strain CIN2, stronger effect = lower value",0.98 (inactive) and 1 (inactive)
same,normalized growth,"S. cerevisiae deletion strains, locus YPL256C, strain CLN2, stronger effect = lower value",0.98 (inactive)
same,normalized growth,"S. cerevisiae deletion strains, locus YPR119W, strain clb2, stronger effect = lower value",0.989 (inactive)
same,normalized growth,"S. cerevisiae deletion strains, locus YPR141C, strain kar3, stronger effect = lower value",0.984 (inactive)
same,normalized growth,"S. cerevisiae deletion strains, locus YPR163C, strain tif3, stronger effect = lower value",0.792 (active)
same,normalized growth,"S. cerevisiae deletion strains, locus YPR167C, strain met16, stronger effect = lower value",0.988 (inactive)
same,normalized growth,"S. cerevisiae deletion strains, strain wtn01, stronger effect = lower value",0.912 (inactive)
same,normalized growth,"S. cerevisiae strains, strain wild type, stronger effect = lower value",0.878 (active)
